{
  "source": "paper PMC7826789",
  "about": "(International Journal of Molecular Sciences, 2021)",
  "tested_on": "PDPK1",
  "data": [
    {"compound": "CNc1nc(-c2ccc3c(N)n[nH]c3c2)cc(N2C[C@@H](C(=O)NC3CCCCC3)CC[C@H]2C)n1", "note": "[GSK2334470]", "values": [
      {"measurement": "Kinases covered", "value": "PDPK1"}
    ]}
  ]
}
